From PubChem BioAssay
Calls of active or inactive are those of the source. Unless noted, no rule for the calls is given here.

Legend:
[1] = system: Wnt5a (protein binding on small-molecule microarray); experiment: Wnt5a binders on small-molecule microarray, primary screen, biophysical, 635/667 nm fluorescence (AID 1142); conditions: 635 nm fluorescence, higher = more signal;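 also: fluorescence read at 667 nm with signal to noise per printed feature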
[2] = cell viability in Huh7 cells, primary screen, cytotoxicity control for HCV replication inhibitor project, CellTiter-Glo luminescence, basal, 48 h (AID 1143); conditions: Huh7 HCV replicon, higher = more signal, called active from +8 up or from −8 down;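 also: Huh7 hepatoma cells carrying a hepatitis C replication reporter with no stimulus; test concentration not given here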
[3] = P. aeruginosa biofilm formation inhibitors, primary screen, PAO1 strain, BacTiter-Glo luminescence, LB-PBS (AID 1144); conditions: 12 h, higher = more signal
[4] = CREB reporter modulators without forskolin, primary screen, cell-based, PC12, CRE-LacZ reporter, unstimulated (AID 1145); conditions: no forskolin, luminescence, 4.5 h, higher = more signal, called active from +8 up or from −8 down
[5] = CREB reporter modulators under forskolin, primary screen, cell-based, PC12, CRE-LacZ reporter, forskolin-stimulated (AID 1146); conditions: luminescence, 4.5 h, higher = more signal, called active from +8 up or from −8 down;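 also: PC12 cells with 6xCRE LacZ reporter stimulated by forskolin 10 µM; beta-galactosidase reporter signal reflecting CREB driven transcription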
[6] = biological target: Streptavidin (Streptomyces avidinii) (UniProt P22629); experiment: streptavidin binders on small-molecule microarray, primary screen, artefact control for SMM compound annotation, biophysical, 635/667 nm fluorescence (AID 1147); conditions: streptavidin binding, higher = more signal;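 also: signal reflects streptavidin binding to arrayed compounds as a control protein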
[7] = small-molecule binders of probe aInhba, primary screen, biochemical, small-molecule microarray, 635/667 nm fluorescence (AID 1148); conditions: higher = more signal;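 also: score merges 667nm spot fluorescence with signal-to-noise for antibody binding to printed compounds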
Torsin-1A (Homo sapiens) [8] = biological target: Torsin-1A (Homo sapiens) (UniProt O14656); experiment: torsin A binders from cell lysate, primary screen, small-molecule microarray, wild-type, 635/667 nm (AID 1149); conditions: COS7 hTOR1A-WT lysate, 635 nm fluorescence, higher = more signal
Torsin-1A (Homo sapiens) [9] = biological target: Torsin-1A (Homo sapiens) (UniProt O14656); experiment: small-molecule binders of mutant TOR1A in lysate, primary screen, cell lysate, small-molecule microarray, COS7 lysate, 635/667 nm fluorescence (AID 1150); conditions: COS7 hTOR1A mutant lysate, 635 nm fluorescence, higher = more signal;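 also: score pools 667 nm emission and signal to noise measuring lysate protein binding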
[10] = system: Sonic hedgehog protein (Shh); experiment: small-molecule binders of Shh protein, primary screen, biochemical, small-molecule microarray, 635/667 nm fluorescence (AID 1151); conditions: small-molecule microarray binding, 635 nm fluorescence; higher = more signal;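 also: Shh protein binding to compounds spotted on small-molecule microarray slides; score combines spot fluorescence intensity with signal-to-noise across triplicate slides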

Chain of Torsin-1A (Homo sapiens) (O14656 whole entry, looked up): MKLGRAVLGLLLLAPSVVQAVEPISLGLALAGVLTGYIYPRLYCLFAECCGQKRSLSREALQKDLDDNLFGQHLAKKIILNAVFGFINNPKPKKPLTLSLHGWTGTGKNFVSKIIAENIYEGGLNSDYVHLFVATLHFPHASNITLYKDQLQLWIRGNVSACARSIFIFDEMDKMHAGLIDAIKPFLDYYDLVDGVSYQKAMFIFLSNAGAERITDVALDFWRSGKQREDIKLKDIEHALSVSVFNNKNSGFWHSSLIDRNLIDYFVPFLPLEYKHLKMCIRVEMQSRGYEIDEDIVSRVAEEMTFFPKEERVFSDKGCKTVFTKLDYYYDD
Chain of Streptavidin (Streptomyces avidinii) (P22629 whole entry, looked up): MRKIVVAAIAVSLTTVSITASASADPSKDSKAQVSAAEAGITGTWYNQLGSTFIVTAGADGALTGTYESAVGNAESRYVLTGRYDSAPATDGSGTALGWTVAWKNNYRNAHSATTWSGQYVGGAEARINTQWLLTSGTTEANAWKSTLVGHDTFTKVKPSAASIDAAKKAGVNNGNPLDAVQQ

Structure (SMILES) | composite z-score [1] | z-score [2] | z-score [3] | z-score [4] | z-score [5] | composite z-score [6] | composite z-score [7] | composite z-score (Torsin-1A (Homo sapiens) [8]) | composite z-score (Torsin-1A (Homo sapiens) [9]) | composite z-score [10]
O=C1O[C@@H](c2ccccc2)[C@@H](c2ccccc2)N2[C@@H](c3ccc(O)cc3)[C@]3(C(=O)Nc4ccc(C#CCCO)cc43)[C@@H](C(=O)Nc3nc4ccccc4s3)[C@H]12 | 0.106 | -0.486 (inactive) | 0.422 (inactive) | -0.195 (inactive) | 1.93 (inactive) | 0.103 | 0.0471 | -0.363 | 0.897 | 0.756
CCOC(=O)C[C@H]1[C@H](OC(=O)c2ccccc2-c2ccccc2)[C@@H](NC(=O)c2ccc3ccccc3n2)c2cc(OCCCO)ccc2N1C(=O)c1ccc2ccccc2n1 | 0.191 | -0.688 (inactive) | -1.37 (inactive) | 1.22 (inactive) | 0.305 (inactive) | 1.07 | -0.117 | -0.137 | -0.184 | 0.389
CC=CC(O)C1C=CC2C(=O)N(C)C(=O)C2N1Nc1ccc([N+](=O)[O-])cc1[N+](=O)[O-] (stereo not given) | -0.449 | 1.01 (inactive) | -0.658 (inactive) | -0.136 (inactive) | 0.71 (inactive) | -0.118 | -0.128 | 0.316 | -0.297 | -0.144
COc1ccc(C(O)C2C=CC3C(=O)N(C)C(=O)C3N2N2CCCCC2)cc1 (stereo not given) | 0.345 | 0.758 (inactive) | -0.3 (inactive) | 0.639 (inactive) | 0.104 (inactive) | 1.54 | 0.158 | 0.718 | 0.849 | -0.381
[N-]=[N+]=NCc1ccccc1C[C@@]1(C(N)=O)N=C(c2ccc(OCCCO)cc2)O[C@@H]1c1ccccc1CN=[N+]=[N-] | 0.592 | -2.14 (inactive) | 0.0387 (inactive) | 0.0451 (inactive) | 0.161 (inactive) | 1.13 | -0.0418 | 0.549 | 0.335 | -0.302
CCOC(=O)C1=CC[C@@H](c2cc(Cl)ccc2Cl)N(S(=O)(=O)c2ccc(C)cc2)[C@H]1c1ccc(OC)cc1 | 1.11 | -4.08 (inactive) | 0.42 (inactive) | 0.472 (inactive) | -0.555 (inactive) | 0.0102 | 0.482 | 0.234 | 0.42 | 0.172
COc1ccc([Si](C)(C)[C@@H]2[C@@H](CCO)O[C@]3(C(=O)N(Cc4cccc(N5C(=O)c6ccccc6Oc6ccccc65)c4)c4ccccc43)[C@H]2C)cc1 | -0.193 | -5.77 (inactive) | -1.34 (inactive) | 6.17 (inactive) | 0.291 (inactive) | -0.313 | -0.251 | -0.133 | -0.548 | -0.264
CO[C@H]1O[C@H](CO)[C@@H](OC(=O)Nc2ccc(Oc3ccccc3)cc2)[C@H](OC(=O)Nc2ccccc2-c2ccccc2)[C@@H]1OC(=O)Nc1ccccc1-c1ccccc1 | 0.58 | -4.64 (inactive) | -0.935 (inactive) | -0.198 (inactive) | -0.355 (inactive) | 0.819 | 0.588 | -0.21 | 0.408 | 0.74
CN1C(=O)C2C(C1=O)C1C=C(c3ccc(CO)cc3)C2C(c2cccs2)N1Cc1cccc(OC(F)(F)F)c1 (stereo not given) | 0.314 | -3.4 (inactive) | -0.656 (inactive) | -0.336 (inactive) | -1.55 (inactive) | 0.474 | 0.0689 | 1.13 | -0.0742 | 0.834
CC(C)(C)OC(=O)CC[C@]1(C(=O)N2CCOCC2)N=C(c2ccc(OCCCO)cc2)O[C@H]1c1ccccc1 | 0.959 | -1.37 (inactive) | 0.838 (inactive) | -0.114 (inactive) | 1.06 (inactive) | 2.02 | -0.152 | -0.0284 | 0.618 | -0.733
COCCOC(=O)N1C(=O)[C@@]2(c3cc(C#CC4(O)CCCCCC4)ccc31)[C@H](C(=O)N1CCCCCCC1)[C@H]1C(=O)O[C@H](c3ccccc3)[C@H](c3ccccc3)N1[C@@H]2c1ccc(OCCO)cc1 | 1.19 | -3.66 (inactive) | 0.629 (inactive) | 0.623 (inactive) | -0.532 (inactive) | 2.63 | 1.85 | 1.25 | 1.8 | 2.17
CCCCC(=C=CC[C@@H](O)c1ccc(OCCO)cc1)C[C@@H](O)COCc1ccccc1 | 0.511 | -2.32 (inactive) | -0.656 (inactive) | 12.1 (active) | -1.48 (inactive) | -0.476 | -0.203 | 0.611 | 0.699 | 1.38
COCCOC(=O)N1C(=O)[C@@]2(c3cc(C#CCC(C(=O)OC)C(=O)OC)ccc31)[C@H](c1ccc(OCCO)cc1)N1[C@H](c3ccccc3)[C@H](c3ccccc3)OC(=O)[C@H]1[C@@H]2C(=O)N1CCN(c2ncccn2)CC1 | 0.672 | -4.96 (inactive) | -1.65 (inactive) | -1.42 (inactive) | -0.912 (inactive) | 0.945 | 0.122 | 1.19 | 0.6 | 2.09
CCOC(=O)C1=CC[C@@H](c2ccccc2)N(S(=O)(=O)c2ccc(C)cc2)C1 | 0.0639 | -2.28 (inactive) | 0.84 (inactive) | 0.229 (inactive) | 0.368 (inactive) | 0.342 | 0.0633 | 0.303 | 0.17 | -0.474
COCC(=C=CC[C@H](O)c1cccc(OCCO)c1)C[C@H](O)c1ccccn1 | 0.467 | -0.0843 (inactive) | -0.368 (inactive) | 1.34 (inactive) | -0.527 (inactive) | -0.368 | 0.0497 | -0.733 | -0.526 | 1.59
COc1c(C)cc(-c2cc3c(c(Cc4ccccc4)n2)[Si](C(C)C)(C(C)C)OC3)cc1C | 0.0025 | 0.428 (inactive) | 0.602 (inactive) | -0.0848 (inactive) | -0.47 (inactive) | 0.169 | -0.128 | -0.0914 | -0.105 | 0.513
COc1ccc(CCNC(=O)[C@@]2(Sc3ccc(C)cc3)CC(=O)N(Cc3cc(C(F)(F)F)cc(C(F)(F)F)c3)[C@@H]2c2ccc(CO)cc2I)cc1 | -0.466 | -0.73 (inactive) | -0.623 (inactive) | -0.554 (inactive) | 1.05 (inactive) | 0.762 | 0.0184 | 0.579 | -0.145 | 0.697
CCC[C@@H]1C[C@@]1(CCC)[C@@H](NP(=O)(c1ccccc1)c1ccccc1)c1ccc(Cl)cc1 | -0.298 | -1.4 (inactive) | 0.22 (inactive) | 0.0007 (inactive) | -0.113 (inactive) | -0.749 | -0.232 | -0.753 | -0.731 | -0.447
COC(=O)C1(Cc2ccccc2)C=C2C(=C(c3ccccc3)C(=O)C2C)CN1 (stereo not given) | 2 | -0.541 (inactive) | 0.125 (inactive) | 1.15 (inactive) | 0.465 (inactive) | 0.509 | 0.862 | 0.0676 | 0.47 | -0.525
COCC(=C=CC[C@H](O)c1ccc(OCCO)cc1)C[C@H](O)COCc1ccccc1 | 0.122 | -1.66 (inactive) | -0.54 (inactive) | 0.611 (inactive) | -0.724 (inactive) | 0.249 | -0.0736 | 0.908 | 0.719 | 1.55
O=C1OCC=C[C@H]2OC34C=CCN(c5ccc(Cl)cc5)C(=O)[C@H]3N(CCCCCO)C(=O)[C@@H]4[C@@H]12 (stereo not given in full) | -0.391 | -0.116 (inactive) | 1.73 (inactive) | 0.183 (inactive) | 0.168 (inactive) | -1.18 | -0.128 | 0.172 | 2.22 | -0.695
CCOC(=O)C1=C[C@@H](c2ccccc2)N(S(=O)(=O)c2ccc(C)cc2)[C@H]1c1cccc(Cl)c1 | 0.55 | -3.89 (inactive) | 1.51 (inactive) | 0.182 (inactive) | -0.451 (inactive) | 1.34 | 0.351 | 0.631 | 0.569 | 0.319
C=C(CCCC)C(=O)CC[C@@H](OC(=O)c1cccnc1)c1ccccc1OCCO | 0.047 | -1.55 (inactive) | -0.325 (inactive) | 4.16 (inactive) | 1.04 (inactive) | -0.368 | -0.128 | 0.417 | 0.781 | 1.76
O=C1c2ccccc2[C@@]2(Cc3ccccc3N(C3CC3)C2=O)[C@H](c2ccc(CO)cc2)N1C1CCCCC1 | -0.157 | 0.0786 (inactive) | 0.122 (inactive) | 0.145 (inactive) | 0.428 (inactive) | -0.885 | -0.0791 | -0.822 | -0.928 | -0.309
O=C1O[C@@H](c2ccccc2)[C@@H](c2ccccc2)N2[C@@H](c3ccccc3OCCO)[C@]3(C(=O)Nc4ccc(C#CC5=CCCCC5)cc43)[C@@H](C(=O)NC[C@H](O)c3ccccc3)[C@H]12 | 0.361 | -6.39 (inactive) | -0.534 (inactive) | -1.56 (inactive) | -1.15 (inactive) | 0.625 | 0.162 | 0.385 | -0.0373 | 1.99
O=C1C2C=CC(C(O)c3cc(C(F)(F)F)cc(C(F)(F)F)c3)N(Nc3ccc([N+](=O)[O-])cc3)C2C(=O)N1c1ccccc1 (stereo not given) | 0.553 | -4.58 (inactive) | -0.0376 (inactive) | 1.63 (inactive) | -0.303 (inactive) | 1.02 | 0.358 | 0.621 | 0.428 | 0.74
O=C1NC(=O)C2C1C=CC(C(O)c1ccc3c(c1)OCO3)N2Nc1ccccn1 (stereo not given) | 0.141 | -0.259 (inactive) | -1.72 (inactive) | 1.01 (inactive) | 0.689 (inactive) | 0.501 | -0.203 | 0.546 | 0.05 | 0.347
CC(CO)N1C(=O)[C@@H]2C3C(=O)OCCC/C=C\[C@H]3OC23C=CCN(Cn2nnc4ccccc42)C(=O)[C@@H]13 (stereo not given in full) | -0.275 | 0.39 (inactive) | -1.36 (inactive) | -0.358 (inactive) | -0.691 (inactive) | -0.521 | -0.024 | -1.02 | -0.296 | 0.276
